The results in this text go back to PubChem BioAssay (NCI).

About 79,000 compounds went through this panel and 15% of them were active in at least one assay; those are over-represented in the sample as a whole. Unmarked numbers belong to inactive results. Activity calls are given as the source filed them. Cut-off read from the data, not from the text of the source: active = growth inhibition above about 70%; inactive = the rest. Where a SMILES comes first, the peptide text is derived from it.

Experiment [1] can be described thus: NCI Yeast Anticancer Drug Screen. Data for the rad50 strain (AID 155).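 Note: 0% = growth of vehicle-only cultures of the same strain.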 To be noted: S. cerevisiae rad50 strain growth inhibition; at 50.0 µM; stronger effect = higher value. The gist of the method:
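DNA repair mutant yeast, compound exposure, growth read-out; inhibition is taken relative to vehicle.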

Experiment [2] is described as follows: NCI Yeast Anticancer Drug Screen. Data for the mec2-1 strain (AID 157). To be noted: S. cerevisiae mec2-1 strain, at 50.0 µM, stronger effect = higher value. In a few lines:
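Using mec2-1 yeast: add compound, measure growth, express inhibition versus vehicle-treated cultures.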

Experiment [3] can be described thus: NCI Yeast Anticancer Drug Screen. Data for the sgs1 mgt1 strain (AID 161).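 Note: 0% = growth of cultures given vehicle only.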 To be noted: S. cerevisiae sgs1 mgt1 strain, at 50.0 µM, stronger effect = higher value. The gist of the method: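 Growth of a repair-deficient yeast mutant was monitored after compound treatment and expressed as inhibition relative to vehicle-treated cultures.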
Experiment [4] can be described thus: NCI Yeast Anticancer Drug Screen. Data for the cln2 rad14 strain (AID 165).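 Note: 0% = growth equal to vehicle treated cultures.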 To be noted: S. cerevisiae cln2 rad14 strain, at 50.0 µM, stronger effect = higher value. The gist of the method: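 Yeast strain cln2 rad14, bearing defects in cell cycle control and DNA repair, serves as the test system; values reflect growth inhibition compared with vehicle.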
Experiment [5] is described as follows: NCI Yeast Anticancer Drug Screen. Data for the bub3 strain (AID 167). To be noted: S. cerevisiae bub3 mutant strain, at 50.0 µM, stronger effect = higher value. The gist of the method: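 In this screen, a yeast mutant lacking normal mitotic checkpoint function is challenged with compound. Relative growth versus vehicle gives the inhibition value.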
Experiment [6] in a line: NCI Yeast Anticancer Drug Screen. Data for the mlh1 rad18 strain (AID 175). To be noted: S. cerevisiae mlh1 rad18 strain growth inhibition; at 50.0 µM; stronger effect = higher value. The gist of the method: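 Steps: expose repair-defective yeast to compound; measure growth; express inhibition against vehicle-treated controls.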

For `C[N+](C)(C)C12CCCC1S(=O)(=O)C2` (stereo unspecified), the growth inhibition in experiment [1] was 4.95%; in experiment [2], 4.25%; in experiment [3], 9.3%; in experiment [4], -7.5%; in experiment [5] it was -7.45%; in experiment [6] it was 16.6%.

Consider `Cc1ccc(S(=O)(=O)OCC(F)(F)C(F)(F)C(F)(F)CO)cc1`, for which the growth inhibition in experiment [1] is 19.1%; in experiment [2], 3.3%; in experiment [3], 22.2%; in experiment [4], -15.6%; in experiment [5], 3.85%; in experiment [6], -15.5%.

Regarding `CC(=O)Nc1cccc2c1C(=O)c1c(c(O)c3ccccc3c1O)C2=O`, the growth inhibition was 24.9% in experiment [1]; -9.85% in experiment [2]; -12.8% in experiment [3]; -9.3% in experiment [4]; -8.4% in experiment [5]; -1.85% in experiment [6].

Turning to `COc1ccc2cc3n(cc-2c1=O)CCc1cc2c(cc1-3)OCO2`, the growth inhibition was -8.65% in experiment [1]; -3.1% in experiment [2]; 5.65% in experiment [3]; -14.4% in experiment [4]; -6.65% in experiment [5]; 1.45% in experiment [6].

For `CSCC[C@H]1C(=O)N=C(N)N1C(=O)OCc1ccccc1`, the growth inhibition in experiment [1] is -5.7%; in experiment [2] it was 3.85%; in experiment [3], 3.6%; in experiment [4] it was -9.6%; in experiment [5], -2.75%; in experiment [6], 12.8%.

As for `CC(C)N(C(=O)c1cccc(C(=O)N(C(C)C)C(C)C)c1)C(C)C`, the growth inhibition in experiment [1] is 12.7%; in experiment [2] it was 2.45%; in experiment [3], 0.25%; in experiment [4], 11.3%; in experiment [5] it was 16.9%; in experiment [6], 33.4%.

Turning to `CC(=O)NC(C(=O)N1CCCC1C(=O)O)C(C)C` (stereo not drawn) (Ac-Val-Pro-OH; configuration not given here), the growth inhibition in experiment [1] was 7.9%; in experiment [2], -3.15%; in experiment [3] it was -6.65%; in experiment [4] it was 1.7%; in experiment [5], -19.1%; in experiment [6] it was 0.6%.

On to `Cc1cc(/C=C2\SC(=S)NC2=O)cc(C)c1O`, for which the growth inhibition is 1.65% in experiment [1]; 0.8% in experiment [2]; 24.6% in experiment [3]; 13.1% in experiment [4]; 22.8% in experiment [5]; 13.7% in experiment [6].

With `C/C(CC(O)(C(F)(F)Cl)C(F)(F)Cl)=N\Nc1ccccc1`, the growth inhibition in experiment [1] is 28%; in experiment [2], 15.1%; in experiment [3] it was 6.55%; in experiment [4], 28.1%; in experiment [5], -0.9%; in experiment [6], 17.5%.

For the compound `CC(C(=O)O)N(C)C(=O)OCc1ccccc1` (stereo unspecified), the growth inhibition was -3.95% in experiment [1]; -21.1% in experiment [2]; 1.55% in experiment [3]; -18.8% in experiment [4]; -11.8% in experiment [5]; -4.5% in experiment [6].

On to `O=C1c2ccccc2-c2nc(-c3ccccc3)cc3c2c1nc1ccccc13`, for which the growth inhibition in experiment [1] was 79% (active); in experiment [2], 51.7%; in experiment [3] it was 67.2%; in experiment [4], 64.8%; in experiment [5] it was 75% (active); in experiment [6], -7.15%.

Consider `CC(=O)CCn1ncc(Cl)c(Cl)c1=O`, for which the growth inhibition in experiment [1] is 1.4%; in experiment [2], -18.3%; in experiment [3], 3.6%; in experiment [4] it was 7.7%; in experiment [5], 1.15%; in experiment [6] it was 4.3%.

Turning to `CCCCC(CC)CN(CCOC(=O)c1cc2ccccc2oc1=O)CC(CC)CCCC` (stereo unspecified), the growth inhibition in experiment [1] was 20.8%; in experiment [2], -4.2%; in experiment [3], 48.8%; in experiment [4] it was 55%; in experiment [5], 20.8%; in experiment [6] it was 31.8%.

With `CC1(C)C2CCC1(C)C(NC(N)=O)C2` (stereo unspecified), the growth inhibition is -10% in experiment [1]; 6.45% in experiment [2]; -8.95% in experiment [3]; -6.6% in experiment [4]; 2.3% in experiment [5]; 10.5% in experiment [6].

In the case of `CCOC(=O)C1=C(NC(C)(C)C)OC/C1=N\NC(=O)Cc1ccccc1`, the growth inhibition in experiment [1] was 42.8%; in experiment [2] it was -3.6%; in experiment [3] it was 21.2%; in experiment [4], 16.6%; in experiment [5], 26.2%; in experiment [6], 28.1%.

For the compound `CCCCCc1c(-c2n[nH]c(C)c2CCCCC)n[nH]c1C`, the growth inhibition is 5.55% in experiment [1]; -6.05% in experiment [2]; -9.1% in experiment [3]; -7.85% in experiment [4]; -31.6% in experiment [5]; 1.8% in experiment [6].

Consider `S=C1NC=CC(S)N1` (stereo unspecified), for which the growth inhibition is -3.3% in experiment [1]; 5.95% in experiment [2]; 6.6% in experiment [3]; 10.3% in experiment [4]; 11.2% in experiment [5]; -1.35% in experiment [6].

For `COC1CC(NC(C)=O)C(O)C(C)O1` (stereo unspecified), the growth inhibition in experiment [1] was -10.2%; in experiment [2] it was -12.4%; in experiment [3] it was -10.6%; in experiment [4], -40%; in experiment [5], 5.65%; in experiment [6] it was 1.5%.

For the compound `COc1cc(OC)c(NC(=O)C(Cl)(Cl)Cl)cc1Cl`, the growth inhibition was 4% in experiment [1]; 42% in experiment [2]; 5.9% in experiment [3]; -17.4% in experiment [4]; 30.9% in experiment [5]; 27.4% in experiment [6].

On to `CC1(O)CC2C(CC1SCCO)C2(C)C` (stereo unspecified), for which the growth inhibition in experiment [1] is -30.4%; in experiment [2], -10.8%; in experiment [3] it was -42.1%; in experiment [4], -11.1%; in experiment [5] it was -56%; in experiment [6], -30.5%.

Turning to `CCOC(=O)CNc1ccccc1[N+](=O)[O-]`, the growth inhibition is -2.05% in experiment [1]; 5.8% in experiment [2]; -5.4% in experiment [3]; 12.3% in experiment [4]; 13.1% in experiment [5]; -3.75% in experiment [6].
